DT40 TDP1 no CPT = qHTS for Inhibitors of human tyrosyl-DNA phosphodiesterase 1 (TDP1): qHTS in cells in absence of CPT; hit rate 15% among 420,000; AID 686978, 2013; Potency, µM (doses to about 46.2 µM), for the others: at the top dose activity change, negative = growth inhibition, most hits filed as inhibitors; DT40 Tdp1-/- hTDP1 cells, no CPT, ATP luminescence, 48 h; note: potency is the fitted concentration of half-maximal effect; nearly all actives have a fitted effect of over 55% in size
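A cellular qHTS used chicken DT40 cells lacking endogenous Tdp1 but carrying stably transfected human TDP1. Compounds were applied without camptothecin, and cell growth kinetics were judged by ATP-dependent luminescence after ≥48 hr.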
HT1080NT lethal = kills 2HG-producing HT-1080-NT fibrosarcoma cells; HT-1080-NT fibrosarcoma viability, CellTiter-Glo ATP luminescence, 48 h; Potency, µM (series often up to 46.1 µM), for the others: top-dose activity, negative = less viability, hits mostly cytotoxic; hit rate 1.6% among 360,000;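 note: NT is the 2HG producing partner of a matched IDH1 knockdown line; potency is the fitted concentration of half-maximal effect; 0% = DMSO-treated cells and -100% = media-only wells without cells; nearly all actives have a fitted effect of over 55% in size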
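Compounds were tested in concentration-response format on HT-1080-NT cells for 48 hours at 37 degrees C. Cell viability came from CellTiter-Glo luminescence; curves were classified by r2, response magnitude and activity.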
DT40 TDP1 CPT = growth inhibition of DT40 Tdp1-/-;hTDP1 cells with camptothecin (screen for TDP1 inhibitors). chicken DT40 Tdp1-/-;hTDP1 cells + 20 nM CPT, ATP luminescence, 48 h. Potency, µM (highest dose often 46.2 µM), for the others: at the highest dose activity change, negative = growth inhibition, usual class: inhibitors. hit rate 12% among 420,000. AID 686979; note: potency is the fitted concentration of half-maximal effect; nearly all actives have a fitted effect of over 55% in size
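Cell growth measured by CellTiter-Glo luminescence after a minimum 48 h, 37 C compound exposure with 20 nM CPT in Tdp1-knockout DT40 cells stably expressing hTDP1, seeded 400/well; qHTS titration format.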
ELG1 DNA repair = inhibitors of ELG1-dependent DNA repair in HEK293T cells. AID 504467. HEK293T ELG1-luciferase reporter, luminescence, 16 h; DNA damage induced by 5-fluorouridine. hit rate 2.3% among 330,000. Potency, µM (top dose mostly 46.1 µM), for inactives: at the highest dose activity change, negative = inhibition, hits mostly inhibitors; note: potency is the fitted concentration of half-maximal effect; nearly all actives have a fitted effect of over 55% in size
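Cells (2,000 per well) received 5-fluorouridine plus test compound or DMSO and were incubated 16 hr at 37 °C, 5% CO2. Luciferase activity was read by luminescence 30 min after ONE-Glo addition; signal suppression marked inhibition of damage-induced ELG1 function.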
IL-1B inflam inh = inflammasome signaling inhibition, IL-1 beta readout; THP-1 LPS/ATP IL-1B secretion, AlphaLISA, 16 h; active compounds read low; activity change, % at 57.5 µM; hit rate 4.7% among 360,000; in the data active = activity change below about -50%; inconclusive = mostly about -30% to -49%
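THP-1 cells pretreated 1 hr with compounds (up to 57.5 uM final), then stimulated with LPS (250 ng/mL final) plus ATP (1.25 mM final); secreted IL-1B measured by AlphaLISA after 16 hr, decreased signal indicating inhibition.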
HT1080 IDH1KD tx = HT-1080 IDH1 knockdown cell toxicity (counter line); hit rate 2% among 360,000; HT-1080 IDH1 knockdown viability, ATP luminescence, 48 h; Potency, µM (highest dose often 46.1 µM), for the others: top-dose activity, negative = toxicity, most hits filed as cytotoxic; AID 686971;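 note: potency is the fitted concentration of half-maximal effect; 0% = DMSO wells and -100% = cell-free medium wells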
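Assay cells: HT-1080 with IDH1 knockdown, 750 per well, RPMI/5% FBS. Exposure: 48 h at 37 °C following 2 h pre-incubation. Read: CellTiter-Glo luminescence; fitted concentration-response, curve class assigned.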
* = called active by the depositor; i = inactive; ? = inconclusive; · = no result shown. Sampled rows, rich in hits. Any-hit rate of the full collection: about 19%. Unless noted, calls come from the whole dose curve; as a rule, active = well fitted curve in the direction sought with a large enough effect; inconclusive = small, poorly fitted or top-dose-only effect, or another doubt; inactive = no such curve, though single readings can be large; an effect the other way counts as inactive or inconclusive. Unless noted, % is set by controls: 0 for no effect and ±100 for the full control effect.

SMILES | DT40 TDP1 no CPT | HT1080NT lethal | DT40 TDP1 CPT | ELG1 DNA repair | IL-1B inflam inh | HT1080 IDH1KD tx
Cc1ccc2nc(-c3ccc(NC(=S)NCCC(C)C)cc3)sc2c1 | ? | 11% | 0% | · | -9 | 18%
CCCCn1cc(S(=O)(=O)c2ccc(C)cc2)c(=O)c2cc(F)c(N3CCCCC3)cc21 | 13µM* | · | 18µM* | · | · | ·
Cc1cccc(-c2nc(CS(=O)CC(=O)NC3CCCCC3)c(C)o2)c1 (configuration not stated) | -20% | -10% | -21% | -2% | -3 | -2%
Cn1c(C(=O)Nc2ccc3c(c2)OCO3)cc2c(=O)n(C)c3ccccc3c21 | ? | 19% | -13% | ? | 0 | 19%
CCN(CC)CCn1c(NCc2ccco2)nc2ccccc21 | -13% | 0% | -17% | -14% | -9 | 4%
Cc1oc(-c2ccccc2F)nc1CN1CCC(C(=O)NC2CCCc3ccccc32)CC1 (configuration not stated) | ? | -3% | 15µM* | ? | -11 | 1%
CCCCCCN1C[C@H](n2cc(-c3ccc(F)cc3)nn2)[C@@H](O)C[C@@H]1c1ccc(OC)cc1 | ? | 2% | ? | · | -1 | -4%
CCN1CCC(N(Cc2ccc(F)cc2)C(=O)Nc2cc(Cl)ccc2C(=O)OC)CC1 | -5% | · | -14% | · | · | ·
COc1ccc(-c2nc(C#N)c(N3CCc4ccccc4C3)o2)cc1OC | 13µM* | ? | 29µM* | ? | -52* | -10%
COc1cccc(CNC(=O)c2[nH]c3cc(C)ccc3c2Sc2ccccc2)c1 | 15µM* | · | ? | · | · | ·
C/C(=N\OCC(=O)N/N=C/c1ccc(C)cc1O)c1cccs1 | 4.1µM* | -18% | 4.6µM* | -17% | 104 | 0%
O=C(Nc1ccccc1)c1ccc(N2CCN(c3ccccc3)CC2)c(S(=O)(=O)N2CCOCC2)c1 | 17% | 0% | 7% | ? | -16 | 0%
CS(=O)(=O)N1CCc2cc(C(=O)Nc3ccc(C(F)(F)F)cc3)ccc21 | 8.2µM* | · | 9.2µM* | · | · | ·
COC(=O)c1cc2sccc2n1CC(=O)Nc1cc(Cl)ccc1OC | 10µM* | · | 12µM* | · | · | ·
OCc1ccccc1-c1nc(NCC2CC2)nc2ccsc12 | ? | 5% | ? | · | 4 | 1%
Cc1cccc(NS(=O)(=O)c2ccc3nc(-c4ccccc4)[nH]c3c2)c1C | 16µM* | -23% | 16µM* | -12% | -13 | ?
CC(C)c1nn2c(=O)cc(COC(=O)c3ccccc3NC(=O)c3cccs3)nc2s1 | 7.3µM* | · | 7.3µM* | · | · | ·
CCCC(=O)Nc1c(C(=O)OCC)[nH]c2ccccc12 | 1.8µM* | ? | -21% | ? | -54* | -4%
Cc1ccc(C2CCN(C(=O)c3cnn(-c4cccc(Cl)c4)c3C3CCN(C(=O)OC(C)(C)C)CC3)C2)cc1 (configuration not stated) | 7.3µM* | · | 13µM* | · | · | ·
CC1CCc2[nH]c3ccc(C(=O)N(C)CC(=O)Nc4ccc(F)cc4)cc3c2C1 (configuration not stated) | 10µM* | -12% | ? | -4% | i | ?
c1ccc(C2c3[nH]c4ccccc4c3CCN2Cc2cccn2-c2ccccn2)nc1 (configuration not stated) | ? | -5% | ? | -8% | 1 | -6%
CC(NC1CCN(Cc2ccccc2)CC1)c1ccc(F)cc1 (configuration not stated) | ? | -21% | ? | 4% | ? | -23%
Cc1nn(C)cc1C(=O)Nc1cc(Oc2ccc(Cl)cc2)cc([N+](=O)[O-])c1 | ? | 2% | ? | -3% | 22 | 4%
O=C(NNC(=O)c1cccc2ccccc12)c1ccccc1O | ? | -11% | 15µM* | -3% | 83 | ?
CCC(c1nnnn1-c1ccc2c(c1)OCCO2)N1CCN(c2ccc(F)cc2)CC1 (configuration not stated) | 16µM* | -12% | 15µM* | · | -9 | ?
SMILES | DT40 TDP1 no CPT | HT1080NT lethal | DT40 TDP1 CPT | ELG1 DNA repair | IL-1B inflam inh | HT1080 IDH1KD tx
O=C(Cn1cc(COc2ccc3ccccc3c2)nn1)NS(=O)(=O)c1cccc(OC(F)F)c1 | 8% | 1% | 14% | · | 23 | 11%
COCCN=c1scc(-c2cc(OC)c(OC)c(OC)c2)n1/N=C/c1c(C)[nH]c2ccccc12 | 18µM* | ? | ? | 7.3µM* | ? | ?
Cc1csc2nc(CCNS(=O)(=O)c3ccccc3)cn12 | 22% | · | -1% | · | · | ·
Cn1c(/C(C#N)=C/c2ccc(-c3ccc(S(N)(=O)=O)cc3)o2)nc2ccccc21 | 15µM* | -1% | 13µM* | ? | 123 | -13%
O=C(N(c1ccccc1)c1ccccc1)N(c1ccccc1)c1ccccc1 | 21µM* | -2% | ? | ? | -23 | -29%
Cn1ccc(C(=O)NCC2CCC3(CCN(Cc4cc(F)cc(F)c4)CC3)O2)n1 (configuration not stated) | -22% | · | -8% | · | · | ·
CCN(CC)c1ccc(CNc2nc3ccccc3n2C)cc1 | -8% | -1% | -27% | -11% | -20 | -12%
Cc1cccc(N2CCN(CCCNC(=O)Cn3ncc4c([nH]c5ccccc54)c3=O)CC2C)c1 (configuration not stated) | 18µM* | · | ? | · | · | ·
COc1ccc(NC(=O)CN(C)C(=O)c2ccc3c(c2)CC(c2ccccc2)OC3=O)cc1 (configuration not stated) | 16µM* | -3% | 26µM* | · | 41 | -1%
CCOC(=O)c1cnc2c(C)cccc2c1Nc1cccc(C(=O)O)c1 | 19% | 6% | 1% | 7% | 55 | 0%
CCCN(CC1CC1)C(=S)NC(=O)c1ccccc1C | -22% | 12% | -2% | · | -6 | 13%

Screening data as filed in PubChem BioAssay.
